Hits are enriched below; roughly 7.6% of the tested compounds scored in any of these assays.
TSHR ag: agonists of human thyroid stimulating hormone receptor; 73,000 compounds, 0.48% hits; AID 926; P16473; HEK293-CNG-TSHR cells (CNG channel as cAMP sensor), membrane potential dye, cAMP; Potency, µM (highest dose often 57.1 µM), most hits filed as activators; active = well fitted activation curve with a large enough effect in the main read-out, with a control signal flat, not every such curve was filed as active; inconclusive = small, poorly fitted or top-dose-only effect, or a change in a side signal; inactive = no such curve, though single readings can be large or run the other way; reference of the percent scale not stated here;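 also: the control signal comes from parental cells without the receptor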
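HEK 293 cells stably expressing TSHR and a cAMP-gated CNG channel; parental CNG-only cells as counterscreen. Cells preloaded 60 min with membrane potential dye plus 100 uM RO 20-1724, then compound 30 min; fluorescence read at 590 nm.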
ERK AVP block: inhibitors of vasopressin-stimulated ERK signaling pathway; 72,000 compounds, 0.99% hits; HEK293-V1b, vasopressin-stimulated pERK AlphaScreen; Potency, µM (doses to about 57.5 µM), usual class: inhibitors; also: nearly all actives have a fitted effect of over 55% in size
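V1b-HEK293 cells; cpd 30 min 37C; 25 nM vasopressin 5 min; lyse 10 min; AlphaScreen beads 5 hr RT. Normalized to DMSO basal and 25 nM vasopressin; AC50 by Hill fit.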
Tau fil binding: binders of human tau filaments; AID 596; recombinant tau filaments, thioflavin S fluorescence, 15 h; filaments grown with octadecylsulfate alongside compound; Potency, µM (doses to about 57.1 µM); 71,000 compounds, 2% hits;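 also: actives lower thioflavin S fluorescence by blocking filaments or displacing dye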
Target sequence (P10636 whole entry, looked up): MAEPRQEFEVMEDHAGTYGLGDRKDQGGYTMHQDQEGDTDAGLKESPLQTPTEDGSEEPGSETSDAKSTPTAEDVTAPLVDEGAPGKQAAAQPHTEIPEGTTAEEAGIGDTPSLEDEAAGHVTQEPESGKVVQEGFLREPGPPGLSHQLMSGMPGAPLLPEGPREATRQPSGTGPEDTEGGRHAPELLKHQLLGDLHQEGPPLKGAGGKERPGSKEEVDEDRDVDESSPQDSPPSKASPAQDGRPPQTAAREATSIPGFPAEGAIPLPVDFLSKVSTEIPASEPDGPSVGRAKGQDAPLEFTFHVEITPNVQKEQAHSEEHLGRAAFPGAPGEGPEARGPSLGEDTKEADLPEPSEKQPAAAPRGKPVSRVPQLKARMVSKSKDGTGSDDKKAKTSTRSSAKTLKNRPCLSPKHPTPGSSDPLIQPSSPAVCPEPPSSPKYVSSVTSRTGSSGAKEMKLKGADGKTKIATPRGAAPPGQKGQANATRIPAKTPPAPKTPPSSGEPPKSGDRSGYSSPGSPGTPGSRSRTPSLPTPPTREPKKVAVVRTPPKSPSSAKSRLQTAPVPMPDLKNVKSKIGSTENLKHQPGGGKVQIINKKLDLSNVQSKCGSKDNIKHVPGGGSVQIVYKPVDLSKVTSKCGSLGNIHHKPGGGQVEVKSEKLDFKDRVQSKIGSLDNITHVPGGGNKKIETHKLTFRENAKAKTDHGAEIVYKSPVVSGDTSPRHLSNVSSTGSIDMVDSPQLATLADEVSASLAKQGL
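Recombinant tau protein (human, 1 uM final) plus 30 uM ODS in HEPES pH 7.4 with NaCl, DTT and thioflavine S. Compound present from the start; fluorescence at 510 nm after 15 h, 37 C.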
HEK293 cAMP cs: parental HEK293 cAMP activation (counter-screen). parental HEK293 CNG cAMP sensor, membrane potential fluorescence. 73,000 compounds, 2.5% hits. Potency, µM (doses to about 57.1 µM), actives largely listed as activators; also: nearly all actives have a fitted effect of over 55% in size
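Parental HEK 293 cells stably expressing a cAMP-gated CNG channel were loaded with membrane potential dye containing 100 uM RO 20-1724 for 60 min. Compound added for 30 min; depolarization read as fluorescence intensity at 590 nm.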
CRE-bla Fsk: modulators of forskolin-stimulated CRE signaling in CHO cells; CHO CRE-bla reporter (cAMP response element driving beta-lactamase), forskolin EC10, beta-lactamase ratio; Potency, µM (titrated, usually from 38.2 µM), usual class: activators; 71,000 compounds, 2.5% hits; AID 662; active = well fitted activation curve with a large enough effect in the signal ratio, with a control signal flat, not every such curve was filed as active; inconclusive = small, poorly fitted or top-dose-only effect, or effect the other way, or a change in a side signal; the % refers to the signal ratio
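Beta-lactamase reporter under a cAMP responsive element in CHO cells; compounds tested in titration series against EC10 NKH 477, 3 h at 37 °C. Read-out: CCF4 FRET ratio 460nm/530nm (excitation 405nm) giving %Activity, fitted to AC50.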
A number is an active result; [ ] = another dose, or the depositor's remark. Unless noted, calls follow the shape of the dose curve; as a rule, active = well fitted curve in the direction sought with a large enough effect; inconclusive = small, poorly fitted or top-dose-only effect, or another doubt; inactive = no such curve, though single readings can be large; an effect the other way counts as inactive or inconclusive.

`COc1ccc(-n2c(SCc3nnc(-c4ccccc4)o3)nnc2-c2ccccc2)cc1` gave TSHR ag inconclusive, ERK AVP block inactive, Tau fil binding inactive, HEK293 cAMP cs 20µM and CRE-bla Fsk inactive.
`COc1cccc(-c2nn(C)c3sc(C(=O)N4CCN(c5ccccn5)CC4)cc23)c1` gave TSHR ag inconclusive, ERK AVP block inactive, Tau fil binding inactive, HEK293 cAMP cs inconclusive and CRE-bla Fsk inconclusive.
Cc1occc1-c1nnc(SCC(=O)c2cc3ccccc3oc2=O)o1 was read as TSHR ag inactive, ERK AVP block 16µM, Tau fil binding 10µM, HEK293 cAMP cs inactive and CRE-bla Fsk inactive.
`Cc1nc2cnc(N3CCN(C)CC3)nc2n(C2CC2)c1=O` gave TSHR ag inactive, ERK AVP block inconclusive, Tau fil binding inconclusive, HEK293 cAMP cs inactive and CRE-bla Fsk inactive.
O=S(=O)(Nc1ccc2c(c1)OCCO2)c1cccc2nsnc12 was read as TSHR ag inactive[11.4 µM], ERK AVP block inactive, Tau fil binding inactive, HEK293 cAMP cs inactive and CRE-bla Fsk inactive.
Screening CN(C)c1ncc2nc(-c3ccccc3)c(=O)n(C)c2n1 returned TSHR ag inactive, ERK AVP block inactive, Tau fil binding inactive, HEK293 cAMP cs inactive and CRE-bla Fsk inconclusive.
Screening CCOC(=O)c1ccccc1NC(=O)CSc1nc2ccccc2n1CC(=O)N1CCCC1 returned TSHR ag inactive, ERK AVP block inactive, Tau fil binding inactive, HEK293 cAMP cs inactive and CRE-bla Fsk 2µM.
For Cc1ccc(CN2C(=O)C(C)(C)Oc3ccc(C(=O)N4CCCCC4)cc32)cc1 the results were TSHR ag inconclusive, ERK AVP block inactive, Tau fil binding inactive, HEK293 cAMP cs 25µM and CRE-bla Fsk inconclusive.
For Oc1ccccc1Nc1nc(NCC2CCCO2)c2ccccc2n1 (stereo not given) the results were TSHR ag inactive, ERK AVP block inactive, Tau fil binding inactive, HEK293 cAMP cs inactive and CRE-bla Fsk inactive.
For COc1cc(/C=C\C(=O)N2CCCCC2=O)cc(OC)c1OC the results were TSHR ag inactive, Tau fil binding inconclusive, HEK293 cAMP cs inactive and CRE-bla Fsk inconclusive.
For Cc1cccc(OCCn2c(NC(=O)c3ccco3)nc3ccccc32)c1 the results were TSHR ag inconclusive, ERK AVP block inactive, Tau fil binding inactive, HEK293 cAMP cs 31.6µM and CRE-bla Fsk inactive.
For COc1ccc(CC(N)C(=O)NC2C(CO)OC(n3cnc4c(N(C)C)ncnc43)C2O)cc1 (stereo not given) the results were ERK AVP block inactive.
`COc1ccc(O[C@H]2C=C[C@@H](c3ccccc3)O[C@@H]2CO/N=C(\C)CCN2CCCc3nc(C)c(C)cc32)cc1` gave TSHR ag inactive[11.4 µM], ERK AVP block inactive[11.5 µM] and HEK293 cAMP cs inactive[11.4 µM].
For O=C(Nc1cccc2ccccc12)OC1C=CS(=O)(=O)C1 (stereo not given) the results were TSHR ag inconclusive, ERK AVP block 10µM, Tau fil binding inactive, HEK293 cAMP cs 32µM and CRE-bla Fsk inconclusive.
CCOC(=O)C1=C(N)n2c(s/c(=C\c3ccco3)c2=O)=C(C(=O)OCC)C1c1ccco1 (stereo not given) was read as TSHR ag inactive, ERK AVP block inconclusive, Tau fil binding 16µM, HEK293 cAMP cs inactive and CRE-bla Fsk inactive.
O=c1c(-c2ccccc2)nc2cncnc2n1-c1ccccc1 was read as TSHR ag inactive, ERK AVP block inconclusive, Tau fil binding inactive, HEK293 cAMP cs inactive and CRE-bla Fsk inconclusive.
For CCC1CO1 (stereo not given) the results were TSHR ag inactive, ERK AVP block inactive, Tau fil binding inactive, HEK293 cAMP cs inactive and CRE-bla Fsk inactive.
For Cc1ccccc1-n1nc2c(c1NC(=O)c1cc3ccccc3oc1=O)CS(=O)(=O)C2 the results were TSHR ag inactive, ERK AVP block inactive, Tau fil binding inactive, HEK293 cAMP cs inactive and CRE-bla Fsk 1.58µM.
`Cc1ccc2nc(NC(=O)C3CCN(S(=O)(=O)c4cccs4)CC3)sc2c1` gave TSHR ag inactive, ERK AVP block 25µM, Tau fil binding inactive, HEK293 cAMP cs inactive and CRE-bla Fsk inconclusive.
O=C(O)CCSCC(=O)c1ccc2c(c1)OCCO2 was read as TSHR ag inactive, ERK AVP block inactive, Tau fil binding inactive, HEK293 cAMP cs inactive and CRE-bla Fsk inconclusive.
Screening COc1ccccc1-c1nccc(NCc2cccnc2)n1 returned TSHR ag inactive, ERK AVP block inactive, Tau fil binding inactive, HEK293 cAMP cs inactive and CRE-bla Fsk inactive.
For NCCNC[C@H](O)CO the results were TSHR ag inactive[11.4 µM], ERK AVP block inactive[11.5 µM], Tau fil binding inactive[11.4 µM], HEK293 cAMP cs inactive[11.4 µM] and CRE-bla Fsk inactive[7.6 µM].

Screens as filed in PubChem BioAssay.
